Bioassay records (PubChem BioAssay)
Rows were chosen to be rich in hits. Some 0.86% of all compounds tested hit in one or more screens of this group.
CDC25B CDK2 inh – primary biochemical HTRF screen for blockers of M-phase inducer phosphatase 2 binding to CDK2/cyclin A; P30305+P24941; HTRF CDC25B-CDK2/CyclinA binding, anti-His/anti-Flag; hits give high values; z-score (concentration not given with the values); hit rate 0.72% among 94,000; in the data active = z-score above about 3.2
TAR Tat displ – TAR RNA-Tat peptide displacers, HIV-1, primary screen, biochemical, FRET, FAM/TAMRA-labeled Tat. HIV-1 TAR RNA, Tat peptide displacement FRET; hits give high values. z-score (no concentration beside the values). hit rate 0.6% among 100,000. AID 1259389, 2018; active = z-score of 3 or more in at least 2 runs
Starred values were filed as active, the others as inactive.

Results for Fc1ccc(NC(=S)Nc2ccc3cn[nH]c3c2)cc1 ?
CDC25B CDK2 inh: 20.1*

How did COc1cc(O)c2c(c1)oc(=O)c1c3cc(O)c(O)cc3oc21 do in these assays?
TAR Tat displ: 38.1*

How did Cc1ccc([N+](=O)[O-])c(C(=O)NNC(=S)Nc2cccc(Cl)c2)c1 do in these assays?
CDC25B CDK2 inh: -2.28

What do the screens show for `CCc1ccccc1NC(=O)NC1=C(C#N)C(C)(CC)Cc2ccccc21` (stereo not given)?
CDC25B CDK2 inh: -1.43; TAR Tat displ: 2.03

What do the screens show for `CCOc1ccc(CN(CCc2ccc3c(c2)OCO3)Cc2cccnc2)cc1`?
CDC25B CDK2 inh: 15.8*; TAR Tat displ: 0.9

How did COc1ccc(NC(=O)CN2N=NC3C(=O)N(c4ccc(F)c(F)c4)C(=O)C32)cc1OC (stereo not given) do in these assays?
TAR Tat displ: 0.61

Results for Cc1cccc(N2CCN(C(=O)c3ccc4c(c3)NC(=O)CS4)CC2C)c1 (stereo not given) ?
CDC25B CDK2 inh: -2.62

Results for Cc1cc(=O)nc2c3ccccc3n(C(C)C(=O)Nc3ccc(F)cc3)n12 (stereo not given) ?
CDC25B CDK2 inh: -0.04; TAR Tat displ: -1.13

How did O=C(Nc1ccc2c(c1)OCCO2)C1CCN(S(=O)(=O)c2ccc(Br)cc2)CC1 do in these assays?
CDC25B CDK2 inh: 4.57*; TAR Tat displ: 1.57

Results for COc1ccc(/C=C/c2nn3cnnc3s2)cc1 ?
CDC25B CDK2 inh: -0.04; TAR Tat displ: 1.49

Results for CCOC(=O)CNS(=O)(=O)c1ccc2c(c1)N(C)CCO2 ?
TAR Tat displ: 1.26

Results for O=C(CC1(O)C(=O)Nc2ccc(Cl)cc21)c1ccccc1Br (stereo not given) ?
TAR Tat displ: 1.07

How did CC(=O)Nc1ccc2c(c1)nc1n2CCN(C(C)C)C1 do in these assays?
CDC25B CDK2 inh: -0.16; TAR Tat displ: -7.6

Results for COc1ccc(C(=O)Cn2c3ccccc3n3nc(-c4ccco4)nc23)cc1 ?
CDC25B CDK2 inh: -5.39; TAR Tat displ: 7.1*

How did Clc1ccc2nc(SCCOc3ccccc3)[nH]c2c1 do in these assays?
CDC25B CDK2 inh: -2.53; TAR Tat displ: 2.74

How did O=C(Oc1ccccc1Br)c1cc(-c2cccs2)on1 do in these assays?
CDC25B CDK2 inh: 0.32; TAR Tat displ: 1.66

How did Cc1nc(N2CCOCC2)cc(N2CCN(S(=O)(=O)c3ccccc3Cl)CC2)n1 do in these assays?
CDC25B CDK2 inh: -0.29; TAR Tat displ: 0.29

Results for Cn1c(=O)c(=O)n(C)c2cc(S(=O)(=O)N3CCCC3c3ccccc3F)ccc21 (stereo not given) ?
CDC25B CDK2 inh: -2.76; TAR Tat displ: 0.48

What do the screens show for `CC(C)CC(=O)N1CCC(C(=O)NCCc2csc(-c3cccs3)n2)CC1`?
TAR Tat displ: -0.1

How did O=C1N(Cc2cccc(F)c2)c2ccccc2S(=O)(=O)N1c1ccc(F)cc1 do in these assays?
TAR Tat displ: 0.83

Results for COC(=O)CSc1nnc(CSc2nc(C)cc(C)n2)n1-c1ccccc1 ?
CDC25B CDK2 inh: -0.43; TAR Tat displ: 0.49

What do the screens show for `CCCCn1cc(S(=O)(=O)c2ccc(Cl)cc2)c(=O)c2cc(OCC)ccc21`?
CDC25B CDK2 inh: -1.46; TAR Tat displ: -1.17

Results for COc1cccc(C2CC(=O)N3CN(c4ccc(OC)cc4OC)CSC3=C2C#N)c1 (stereo not given) ?
CDC25B CDK2 inh: 5.9*; TAR Tat displ: -0.1

What do the screens show for `O=C(O)c1cc(Nc2nc(-c3cccnc3)cs2)ccc1O`?
CDC25B CDK2 inh: -5.72; TAR Tat displ: 4.39*

Results for CCN(CC)c1ccc(NS(=O)(=O)c2ccc(-c3ccc(=O)[nH]n3)o2)c(C)c1 ?
TAR Tat displ: -3.26

How did O=C(NC1CCCCC1)N1CCN(c2ncnc3c(-c4ccc(F)cc4)nsc23)CC1 do in these assays?
CDC25B CDK2 inh: -2.14; TAR Tat displ: 0.88

What do the screens show for `CCC(C)N=C1NS(=O)(=O)C(c2ccc(F)cc2)=C1C` (stereo not given)?
TAR Tat displ: 0.17

How did CN(CCNc1nc(-c2ccccc2F)no1)C1CCCCC1 do in these assays?
TAR Tat displ: 1.41

Results for CCCCOC(=O)C1=C(C)NC2=C(C(=O)CC(c3ccccc3)C2)C1c1ccco1 (stereo not given) ?
CDC25B CDK2 inh: 1.35; TAR Tat displ: 1.55

What do the screens show for `Cc1nonc1NC(=O)N1CCOCC1`?
CDC25B CDK2 inh: -1.39; TAR Tat displ: 1.34

How did Cc1cc(C)n(C(=O)c2nc3ccccc3nc2-n2nc(C)cc2C)n1 do in these assays?
CDC25B CDK2 inh: -2.54; TAR Tat displ: 1.31

Results for COc1ccc(C2CC(=O)N3CN(CCCc4ccccc4)CSC3=C2C#N)cc1OC (stereo not given) ?
CDC25B CDK2 inh: 5.85*; TAR Tat displ: 0.56

How did CCOC(=S)Nc1ccc(OC(F)(F)F)cc1 do in these assays?
CDC25B CDK2 inh: -0.69

How did CCCCNc1ncnc2sc(C(=O)O)c(C)c12 do in these assays?
TAR Tat displ: 0.95

What do the screens show for `COc1ccc(C2CC(=O)N3CN(C(C)c4ccccc4)CSC3=C2C#N)cc1OC` (stereo not given)?
CDC25B CDK2 inh: 5.51*; TAR Tat displ: 1.07

How did COc1ccc(N2CSC3=C(C#N)C(c4ccccc4)CC(=O)N3C2)c(OC)c1 (stereo not given) do in these assays?
CDC25B CDK2 inh: 4.28*; TAR Tat displ: -2.01

How did O=C(O)CNc1cc(N2CCCC2)c2noc3c2c1C(=O)c1ccccc1-3 do in these assays?
CDC25B CDK2 inh: 5.47*; TAR Tat displ: -5.59

Results for O=C(CSc1n[nH]c(-c2ccccc2)n1)c1ccc(Cl)cc1 ?
CDC25B CDK2 inh: -1.38

How did CCn1cc(C(=O)N2CCc3ccccc32)c(=O)c2cc(S(=O)(=O)N3CC(C)CC(C)C3)ccc21 (stereo not given) do in these assays?
CDC25B CDK2 inh: -0.41; TAR Tat displ: 1.95

Results for COc1cccc2c1c(NC(=O)c1cc(C)oc1C)nn2C ?
CDC25B CDK2 inh: -1.11

How did CCS(=O)(=O)N1CCCc2ccc(NS(=O)(=O)c3cc(F)ccc3F)cc21 do in these assays?
TAR Tat displ: -0.35

How did CCc1ccc2ncc(S(=O)(=O)c3ccccc3)c(N3CCCC3)c2c1 do in these assays?
CDC25B CDK2 inh: 9.11*; TAR Tat displ: -2.49

What do the screens show for `CCCNC(=O)c1cc2oc3ccccc3c2n1C`?
CDC25B CDK2 inh: -1.94; TAR Tat displ: 0.61

What do the screens show for `NC(=O)CSc1nc2ccccc2c(=O)[nH]1`?
CDC25B CDK2 inh: -0.94; TAR Tat displ: 2.03

Results for C=CCOc1ccc(C2C3=C(CC(C)(C)CC3=O)NC3=C2C(=O)CC(C)(C)C3)cc1 ?
CDC25B CDK2 inh: -0.83; TAR Tat displ: -0.05

How did COc1cccc(Cn2cc3c(-c4ccc(OC)c(OC)c4)nnc-3c3cc4c(cc32)OCCO4)c1 do in these assays?
CDC25B CDK2 inh: 2.8; TAR Tat displ: 5.09*

How did COc1cc(OC)cc(-c2nc(Cn3nnc4ccccc4c3=O)no2)c1 do in these assays?
TAR Tat displ: 0.75

Results for O=c1c2cc3c(cc2nc(SCc2nc(-c4ccccc4)no2)n1Cc1ccco1)OCO3 ?
TAR Tat displ: 0.24

Results for CCN(Cc1ccccc1)C(=O)CSc1nncn2c1cc1occc12 ?
TAR Tat displ: 6.69*

What do the screens show for `Cc1csc2nc(COC(=O)c3cccc(F)c3)cc(=O)n12`?
TAR Tat displ: 1.5

Results for Cc1cc(Nc2ccc(N3CCN(C)CC3)cc2)nc(C)n1 ?
CDC25B CDK2 inh: 11.5*; TAR Tat displ: -1.55

How did O=C(c1cnn2cc(Br)cnc12)N1CCCC1c1ccccc1F (stereo not given) do in these assays?
CDC25B CDK2 inh: 0.63; TAR Tat displ: 1.55

How did Cc1nnc2sc(/C=C/c3ccco3)nn12 do in these assays?
CDC25B CDK2 inh: -1.1; TAR Tat displ: 10.7*

How did CCOc1ccc2nc(NC(=O)c3nc(SCC)ncc3Cl)sc2c1 do in these assays?
CDC25B CDK2 inh: -1.54; TAR Tat displ: 1.64

How did O=C(O)CCCNc1cc(N2CCN(C3CCCCC3)CC2)c2noc3c2c1C(=O)c1ccccc1-3 do in these assays?
CDC25B CDK2 inh: 12.9*; TAR Tat displ: -3.41
